PubChem BioAssay AID743167 (National Center for Advancing Translational Sciences (NCATS), 2013)
“And” between values parts separate entries of the source, which are not always exact repeats. Identical values can stand only once. Records with an inconclusive call do not appear. The source made the active and inactive calls. Calls come from the whole dose curve; as a rule, active = well fitted activation curve with a large enough effect; inconclusive = small, poorly fitted or top-dose-only effect; inactive = flat fitted curve, though single readings scatter.

Test: Extended Characterization of HPGD Inhibitors: PGE2 Assay in A549 Cells
Conditions: PGE2 HTRF level, 16 h
Text: The central role of HPGD is to inactivate prostaglandins such as prostaglandin E2 (PGE2) or prostaglandin D2 (PGD2). These prostaglandins are involved in a number of processes, including inflammation, differentiation, and cellular signaling, which makes HPGD an important target for pharmacological intervention. A number of prostaglandins of particular biological interest have been identified as substrates of HPGD. […] Over-production of PGE2 has been reported to promote tumor-associated neovascularization, cell proliferation, and tumor growth. […] In this orthogonal assay, we set out to measure if compounds were able to increase PGE2 production NIH Chemical Genomics Center [NCGC] NIH Molecular Libraries Probe Centers Network [MLPCN] MLPCN Grant: MH084681 Assay Submitter (PI): Structural Genomics Consortium
A549 cells, LNCaP cells or media were dispensed in 384-well plates (ProxiPlate-384 Plus, PerkinElmer, Shelton, CT) at 5,000 cells/9.9 uL/well using a CappAero384 multichannel pipette (Odense, Denmark). Separately on the plate, 10 uL of PGE2 calibration standards at a starting assay concentration of 5,000 pg/mL (1:2 dilution, 12-points, n = 1, prepared in media, Cisbio, Bedford, MA) were dispensed. Compounds (100 nL, final concentration range from 41.9 nM to 100 uM) were transferred using an ATS Acoustic Liquid Dispenser (EDC Biosystems, Fremont, CA). After being mixed using an automated liquid handler (CyBio, Jena, Germany), samples were incubated (37 deg C, 5% CO2, under a humidified atmosphere) for 16 hours. PGE2 labeled conjugates were added to each well, first 5 uL of PGE2-d2, followed by 5 uL of anti-PGE2-cryptate, centrifuged (1,500 rpm, 15 sec) and incubated (RT, protected from light) for 5 hours. Time-resolved fluorescence intensity (320 nm excitation, 615 and 665 nm emission) was measured using an Envision plate reader (PerkinElmer). Data was expressed as the ratio of 665 nm/615 nm emissions. Concentration (pg/mL) of samples were calculated from a 4-parameter logistic calibration curves of the PGE2 standards.

Row | Compound | Potency
1 | c1ccc(-n2cc(-c3nnc4n3CCCCC4)c3ccccc32)cc1 | 1.66 µM (active)
2 | Cc1cccc(-n2cnc3cc(C(=O)N4CCCC(C)(C)C4)ccc32)c1 | 0.743 µM (active)
3 | Cc1ccc(-n2c(C)cc(-c3nnc4n3CCCCC4)c2C)cc1 | 0.166 µM (active)
4 | Brc1cnc2nc(SCc3ccccn3)[nH]c2c1 | 5.9 µM (active)
5 | Clc1cccc(CSc2nc3ncc(Br)cc3[nH]2)c1 | 0.296 µM (active)
6 | O=[N+]([O-])c1cccc(CSc2nc3ncc(Br)cc3[nH]2)c1 | 0.418 µM (active)
7 | Cc1cccc(-n2cnc3cc(C(=O)N4CCC(Br)CC4)ccc32)c1 | 1.18 µM (active)
8 | Cc1cccc(-n2cnc3cc(C(=O)N4CCCC(C(F)(F)F)C4)ccc32)c1 (stereo not given) | 1.32 µM (active)
9 | CC(C)(C)c1ccc(-n2cnc3cc(C(=O)N4CCCCC4)ccc32)cc1 | 20.9 µM (active)
10 | CCOC(=O)c1ccc(-n2cnc3cc(C(=O)N4CCCCC4)ccc32)cc1 | 1.87 µM (active)
11 | Cc1cc(-c2nnc3n2CCCCC3)c(C)n1-c1cccc(C#N)c1 | 2.64 µM (active)
12 | Cc1cc(-c2nnc3n2CCCCC3)c(C)n1-c1cccc(Cl)c1 | 0.59 µM (active)
13 | Cc1ccc(-n2cnc3cc(C(=O)N4CCCCC4)ccc32)cc1 | 0.469 µM (active)
14 | N#Cc1ccccc1CSc1nc2ncc(Br)cc2[nH]1 | 372 nM (active) and 7.43 µM (active) and 743 nM (active)
15 | N#Cc1ccc(CSc2nc3ncc(Br)cc3[nH]2)cc1 | 0.332 µM (active)
16 | Cc1cc(-c2nnc3n2CCCCC3)c(C)n1-c1ccccn1 | 26.4 µM (active)
17 | Clc1ccc(CSc2nc3ncc(Br)cc3[nH]2)cc1 | 16.6 µM (active)
18 | CC(C)(C)n1cnc2cc(C(=O)N3CCCCC3)ccc21 | 2.09 µM (active)
19 | CN1CC[C@@H](c2c(O)cc(O)c3c(=O)cc(-c4ccccc4Cl)oc23)[C@@H](O)C1 | 3.32 µM (active)
20 | COc1ccccc1-n1cnc2cc(C(=O)N3CCCCC3)ccc21 | 16.6 µM (active)

Row | Compound | Potency
21 | N#Cc1cccc(CSc2nc3ncc(Br)cc3[nH]2)c1 | 7.43 µM (active)
22 | O=C(c1ccc2c(c1)ncn2-c1cccc(C(F)(F)F)c1)N1CCCCC1 | 2.64 µM (active)
23 | COc1cccc(-n2cnc3cc(C(=O)N4CCCCC4)ccc32)c1 | 0.833 µM (active)
24 | O=[N+]([O-])c1ccccc1CSc1nc2ncc(Br)cc2[nH]1 | 0.148 µM (active)
25 | Brc1cnc2nc(SCc3cccnc3)[nH]c2c1 | 8.33 µM (active)
26 | Cc1cc(-c2nnc3n2CCCCC3)c(C)n1-c1ccc(C(F)(F)F)cc1 | 0.833 µM (active)
27 | CC(C)c1cccc(-n2cnc3cc(C(=O)N4CCCCC4)ccc32)c1 | 2.35 µM (active)
28 | COc1ccc(-n2cnc3cc(C(=O)N4CCCCC4)ccc32)cc1 | 0.662 µM (active)
29 | CCCCn1cnc2cc(C(=O)N3CCCCC3)ccc21 | 2.96 µM (active)
30 | Cc1cc(-c2nnc3n2CCCCC3)c(C)n1-c1ccccc1 | 372 nM (active) and 2.64 µM (active)
31 | O=[N+]([O-])c1ccc(CSc2nc3ncc(Br)cc3[nH]2)cc1 | 0.235 µM (active)
32 | Cc1cc(-c2nnc3n2CCCCC3)c(C)n1-c1ccncc1 | 33.2 µM (active)
33 | Cc1cccc(-n2cnc3cc(C(=O)N4CCCCC4)ccc32)c1 | 0.469 µM (active)
34 | CC(C)(C)c1cccc(-n2cnc3cc(C(=O)N4CCCCC4)ccc32)c1 | 18.7 µM (active)
35 | Brc1cnc2nc(SCc3ccncc3)[nH]c2c1 | 0.833 µM (active)
36 | Cc1cc(-c2nnc3n2CCCCC3)c(C)n1-c1ccc(Br)cc1 | 0.59 µM (active)
37 | Cc1cccc(-n2cnc3cc(C(=O)N4CCCC4)ccc32)c1 | 1.87 µM (active)
38 | COc1ccc(CSc2nc3ncc(Br)cc3[nH]2)cc1F | 7.43 µM (active)
39 | CCCCC[C@H](O)/C=C/[C@H]1[C@H](O)CC(=O)[C@@H]1C/C=C\CCCC(=O)O | 0.148 µM (active)
40 | Cc1cc(-c2nnc3n2CCCCC3)c(C)n1-c1ccc(F)cc1 | 0.662 µM (active)
